KAT2A inh: qHTS Assay for Inhibitors of GCN5L2 | Histone acetyltransferase KAT2A (Homo sapiens), Q92830 | GCN5L2 HAT assay, ThioGlo1 CoA-SH fluorescence | Potency, µM (doses to about 58.9 µM), for inactives: top-dose activity change, negative = inhibition, actives largely listed as inhibitors | 390,000 tested, 0.21% active | AID 504327, 2011; note: potency is the fitted concentration of half-maximal effect; % is set by controls: 0 for no effect and ±100 for the full control effect
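Enzyme at 20nM final was mixed with library compounds for 15 min at room temperature. Peptide H3(1-25) at 75uM, acetyl-CoA at 70uM and ThioGlo1 at 50uM were then added. Plates were read immediately and after 20 min (Ex340nm/Em540nm).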
VDR inhibitor: Inhibitors of the vitamin D receptor (VDR): qHTS; AID 504847, 2011; Potency, µM, for inactives: max response, negative = inhibition, actives largely listed as inhibitors; VDR-SRC2-3 peptide fluorescence polarization, 2 h; 400,000 tested, 0.93% active; Vitamin D3 receptor (Homo sapiens), P11473; note: potency is the fitted concentration of half-maximal effect; % is set by controls: 0 for no effect and ±100 for the full control effect
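After 23 nl compound addition and a short centrifugation, plates sat for 2 hours at ambient temperature; polarization of fluorescence then indicated loss of VDR binding to peptide SRC2-3.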
TrxR1 substrate: qHTS Assay for Substrates of Mammalian Selenoprotein Thioredoxin Reductase 1 (TrxR1): qHTS. Potency, µM (doses to about 114 µM), for inactives: at the top dose activity change, negative = substrate turnover. 390,000 tested, 0.01% active. Thioredoxin reductase 1, cytoplasmic (Rattus norvegicus), O89049. purified TrxR1 substrate turnover, NADPH consumption readout; note: potency is the fitted concentration of half-maximal effect; % is set by controls: 0 for no effect and ±100 for the full control effect; nearly all actives have a fitted effect of over 50% in size
Target sequence (O89049 whole entry, looked up): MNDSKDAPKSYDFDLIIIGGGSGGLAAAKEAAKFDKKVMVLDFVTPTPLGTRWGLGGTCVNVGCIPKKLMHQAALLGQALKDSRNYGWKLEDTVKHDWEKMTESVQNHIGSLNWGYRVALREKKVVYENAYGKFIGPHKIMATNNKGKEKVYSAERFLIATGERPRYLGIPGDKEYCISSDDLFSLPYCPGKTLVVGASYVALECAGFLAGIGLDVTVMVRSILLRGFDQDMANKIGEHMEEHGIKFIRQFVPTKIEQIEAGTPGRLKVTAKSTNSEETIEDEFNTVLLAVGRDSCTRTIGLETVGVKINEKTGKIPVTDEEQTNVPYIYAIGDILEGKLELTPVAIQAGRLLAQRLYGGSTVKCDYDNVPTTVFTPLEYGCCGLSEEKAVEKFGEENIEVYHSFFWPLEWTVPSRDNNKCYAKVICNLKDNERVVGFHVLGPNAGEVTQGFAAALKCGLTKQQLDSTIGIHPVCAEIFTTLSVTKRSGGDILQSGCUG
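Rat TrxR1, dispensed at 90 nM, was prereduced with 400 uM NADPH (final) for 5 min at ~22 deg C, then incubated with compound 15 min before 400 uM selenite. A first-read NADPH fluorescence drop versus no-compound background flagged substrates.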
TrxR1 inh: qHTS Assay for Inhibitors of Mammalian Selenoprotein Thioredoxin Reductase 1 (TrxR1): qHTS. Thioredoxin reductase 1, cytoplasmic (Rattus norvegicus), O89049. recombinant rTrxR1, NADPH fluorescence consumption, selenite substrate. Potency, µM (top dose mostly 114 µM), without a hit: at the top dose activity change, negative = inhibition, most hits filed as inhibitors. 390,000 tested, 1% active; note: potency is the fitted concentration of half-maximal effect; % is set by controls: 0 for no effect and ±100 for the full control effect; nearly all actives have a fitted effect of over 65% in size
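Rat TrxR1 (90 nM in the dispensed reagent) was pre-reduced with 400 uM NADPH for 5 min at room temperature, then incubated with compound for 15 min. After 400 uM selenite was added, NADPH fluorescence (Ex 340/Em 450 nm) was followed for 8 min.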
TRb-SRC2 inh: Protein Interaction Secondary Assay for Inhibitors of the Interaction of Thyroid Hormone Receptor and Steroid Receptor Coregulator 2, Alpha Screen. Potency, µM. AID 2444, 2010. 30 tested, 50% active. AlphaScreen TRb LBD-SRC2 peptide binding, luminescence. shares compounds with TrxR1 inh; calls by dose curve
HepG2 viability: Cell Viability Secondary Assay for Inhibitors of the Interaction of Thyroid Hormone Receptor and Steroid Receptor Coregulator 2 | HepG2 viability, ATP luminescence (CellTiter-Glo), 72 h | Potency, µM | AID 2447, 2010 | 40 tested, 50% active | shares compounds with TrxR1 inh; calls by dose curve
AR SRC2 FP: Androgen Receptor Selectivity Assay for Inhibitors of the Interaction of Thyroid Hormone Receptor and Steroid Receptor Coregulator 2 | calls only | AR-LBD Tx-SRC2-3 fluorescence polarization, 3 h | shares compounds with TrxR1 inh | AID 2448, 2010 | 25 tested, under 10 active; call rule not given here
PPARg DRIP2 FP: PPAR gamma Selectivity Assay For Inhibitors of the Interaction of Thyroid Hormone Receptor and Steroid Receptor Coregulator 2 | PPARg LBD / Texas Red DRIP-2 peptide, fluorescence polarization, 3 h | 25 tested, under 10 active | Potency, µM | AID 2449, 2010 | shares compounds with TrxR1 inh; calls by dose curve
VDR SRC2 FP: Vitamin D Receptor Selectivity Assay for Inhibitors of the Interaction of Thyroid Hormone Receptor and Steroid Receptor Coregulator 2 | shares compounds with TrxR1 inh | VDR LBD/SRC2-3 peptide, fluorescence polarization, 3 h | Potency, µM | 25 tested, under 10 active | AID 2455, 2010; calls by dose curve
TRb SRC2 FluoFP: Secondary Confirmation Assay for Inhibitors of the Interaction of Thyroid Hormone Receptor and Steroid Receptor Coregulator 2, Fluorescein Fluoroprobe; 20 tested, under 10 active; Potency, µM; AID 2487, 2010; TRb LBD / fluorescein-SRC2 peptide, fluorescence polarization; shares compounds with TrxR1 inh; call rule not given here
Starred values were filed as active, the others as inactive; i = inactive; ? = inconclusive; . = not tested or not shown; [ ] = another dose, or the depositor's remark. Compounds with a hit are over-represented: about 1.8% of the library has one in this group of screens. Unless noted, calls come from the whole dose curve; as a rule, active = well fitted curve in the direction sought with a large enough effect; inconclusive = small, poorly fitted or top-dose-only effect, or another doubt; inactive = no such curve, though single readings can be large; an effect the other way counts as inactive or inconclusive.

SMILES | KAT2A inh | VDR inhibitor | TrxR1 substrate | TrxR1 inh | HepG2 viability | others
COc1cc2ncc(-c3ccccc3)nc2cc1OC | -4% | -2% | . | . | .
CCSc1nccc(-c2nn(-c3ccc(C)cc3)ccc2=O)n1 | -5% | 5% | 7% | 11% | .
CC1(C)C2CCC1(C)C(NC(=O)COC(=O)c1ccc(S(C)(=O)=O)c([N+](=O)[O-])c1)C2 (configuration not stated) | . | ? | -2% | 3.5µM* | 23µM* | TRb-SRC2 inh=6.8µM*;AR SRC2 FP=i;PPARg DRIP2 FP=i;VDR SRC2 FP=40µM*;TRb SRC2 FluoFP=3.3µM*
CCCC1CCN(C(=O)COC(=O)c2ccc(S(C)(=O)=O)c([N+](=O)[O-])c2)CC1 | . | . | . | . | 6.6µM*
CS(=O)(=O)c1ccc(C(=O)OCC(=O)NC(=O)C2CCCCC2)cc1[N+](=O)[O-] | -1% | -27% | 22% | 3.2µM* | 23µM* | TRb-SRC2 inh=0.6µM*;AR SRC2 FP=i;PPARg DRIP2 FP=22µM*;VDR SRC2 FP=i;TRb SRC2 FluoFP=11µM*
Cc1ccccc1NC(=O)C(=Cc1ccc(C(=O)O)cc1)C(=O)Nc1ccccc1C | -6% | -19% | -9%[57.1 µM] | -25% | .
COCCn1c(CCC(=O)O)ccc1-c1cccs1 | -10% | 13% | 20% | ? | .
CCC1CCCCN1S(=O)(=O)c1ccc(C(=O)Nc2sc3c(c2C(=O)NC)CCC3)cc1 (configuration not stated) | -8% | -8% | 2%[57.1 µM] | 0%[57.1 µM] | .

Screening results (PubChem BioAssay)
